Source: PubChem (National Center for Advancing Translational Sciences (NCATS))
Sampled rows, rich in hits. Any-hit rate of the full collection: about 12%.
Pf growth 96h – inhibits malaria parasite growth, 96 h | Potency, µM (top dose mostly 28.7 µM), most hits filed as inhibitors | P. falciparum luciferase reporter growth, 96 h | 6.9% of 320,000 active | AID 504834
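Plates of compound plus infected erythrocytes (2% hematocrit, 0.05% parasitemia final) incubate 96 hours, 37 C, 5% CO2. Detection reagent added; reduced luminescence from the parasites' luciferase reporter flags inhibition.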
Sm TGR block – blocks Schistosoma mansoni thioredoxin glutathione reductase; Potency, µM (titrated, usually from 114 µM), actives largely listed as inhibitors; purified TGR, DTNB reduction, TNB absorbance 405 nm; Q962Y6; 3% of 360,000 active; note: nearly all actives have a fitted effect of over 60% in size
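First, TGR (20 nM dispensed) and NADPH were mixed with compound. Second, a 15 min room-temperature incubation followed. Third, further NADPH and then DTNB were added to start the reaction. Finally, TNB absorbance was monitored kinetically.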
SARS PLP yeast – SARS-CoV PLP inhibition in yeast; AID 485353; S. cerevisiae expressing SARS-CoV PLpro, growth rescue; Potency, µM (series often up to 32.9 µM), most hits filed as activators; 0.19% of 330,000 active; calls by dose curve; note: nearly all actives have a fitted effect of over 55% in size
Pf growth 48h – P. falciparum growth inhibition at 48 hours (one generation); Potency, µM (doses to about 28.7 µM), most hits filed as inhibitors; P. falciparum luciferase growth in erythrocytes, 48 h; AID 504832; 5.9% of 310,000 active
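Read-out is firefly luciferase luminescence from an integrated reporter in P. falciparum, so falling signal marks reduced parasite growth. Infected erythrocytes were at 2% hematocrit and 0.1% parasitemia (final) in Albumax-supplemented RPMI 1640.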
Large screens that a line does not name were inactive. Unless noted, calls come from the whole dose curve; as a rule, active = well fitted curve in the direction sought with a large enough effect; inconclusive = small, poorly fitted or top-dose-only effect, or another doubt; inactive = no such curve, though single readings can be large; an effect the other way counts as inactive or inconclusive.

O=C(Nc1ccccc1)C1=C[C@H](c2csc3ccccc23)C[C@H](OCc2ccc(CO)cc2)O1	Pf growth 96h inconclusive, Pf growth 48h inconclusive
CCOC(=O)Cc1nn(C)c(=O)c2ccccc12	Pf growth 96h 5.2µM
COc1cc(C(=O)N2CCN(C)C(C)C2)ccc1OC1CCN(C(C)=O)CC1 (configuration not stated)	none
CCCCOc1ccc(Nc2nc(C)cc(C)c2C#N)cc1	Pf growth 96h 10µM
CC1=CC(C)(C)N2C(=O)C3(C(C#N)=C(N)OC4=C3C(=O)CC(C)(C)C4)c3c(C)c(C)cc1c32 (configuration not stated)	Pf growth 96h 4.15µM, SARS PLP yeast inconclusive (no result: Pf growth 48h)
COc1ccc(CC(=O)O/N=C(\N)Cc2cccc3ccccc23)cc1	Pf growth 96h 11.7µM, Pf growth 48h inconclusive
COC(=O)C1=C(c2ccc(Cl)c(C(F)(F)F)c2)C[C@@H]2CC[C@H]1N2C(=O)N1CCCC1	Pf growth 96h inconclusive, Pf growth 48h 11.7µM
CCOC(=O)c1sc2nc(CC(=O)OC)nc(NCc3ccco3)c2c1C	Sm TGR block 44.7µM, Pf growth 48h 2.62µM
O=C(c1cn(-c2ccccc2)nc1-c1ccccc1)N1CCN(c2ccccn2)CC1	Pf growth 48h inconclusive
CNC(=O)Cn1nc(-c2ccc(C)c(S(=O)(=O)N(C)C)c2)c2ccccc2c1=O	Pf growth 96h 9.28µM
O=C(CN1CCC(C(=O)c2ccc(F)cc2)CC1)Nc1ccccc1	Pf growth 96h inconclusive, Pf growth 48h inconclusive
Cc1cc(=O)[nH]c(N/N=C/c2cc(C)n(CC(F)(F)F)c2C)n1	Pf growth 96h inconclusive, Pf growth 48h inconclusive
CN1CCc2nc3ccccc3c(C(=O)OCC(=O)N(CCC#N)c3ccccc3)c2C1	Pf growth 96h 13µM, Pf growth 48h inconclusive
O=C(CSCc1cc(=O)n2nc(C3CC3)sc2n1)Nc1ccccc1Cl	Pf growth 96h 3.3µM, Pf growth 48h inconclusive
Cc1ccc(-c2ccccc2)n1-c1ccc(C(=O)O)cc1	Sm TGR block 50.1µM
CCCCOc1ccc(/C=C/C(=O)NC2=Nc3ccccc3NC(C)=C2C(=O)OCC)cc1OC	Pf growth 96h 10µM, Pf growth 48h inconclusive
COc1ccc(CNC(=O)C23CN(Cc4ccccc4)CC2C(c2ccc([N+](=O)[O-])cc2)=NO3)cc1 (configuration not stated)	Pf growth 96h 13.1µM, Pf growth 48h 6.57µM
COC(=O)CN1CCN(C(c2ccccc2)c2ccccc2)CC1	Sm TGR block 45µM
CCCCOc1ccc(C(=O)NCC(=O)NCCOc2ccccc2)cc1	none
C=CCn1c(O)c2ccc(C(=O)N=NC(=O)COc3ccc(OC)cc3)cc2c1O	none
CN(C)S(=O)(=O)N(CC(=O)Nc1ccc(S(=O)(=O)N2CCCC2)cc1)c1ccccc1	none
COc1ccc(-c2nnc3n2N=C(C)CS3)cc1	none
COc1ccc2c(c1)c1c(c(=O)n(Cc3ccccc3)c(=O)n1CC(=O)Nc1ccccc1F)n2C	none (no result: Pf growth 96h, SARS PLP yeast, Pf growth 48h)
c1ccc(CCc2nc3ccccc3[nH]2)cc1	Pf growth 96h 5.9µM
COc1cccc(C(=O)NC2CC3CCCC(C2)N3CC(=O)Nc2ccc(N(C)C)cc2)c1 (configuration not stated)	Pf growth 96h 12µM, Pf growth 48h inconclusive
O=C1C(=O)N(CCCc2ccccc2)c2ccccc21	Pf growth 96h 10µM, Pf growth 48h inconclusive
Cc1[nH]c2ccccc2c1C(O)CN1CCN(c2cccc(C(F)(F)F)c2)CC1 (configuration not stated)	Pf growth 96h inconclusive, Sm TGR block 32µM, Pf growth 48h inconclusive
CCN1C(=S)SC(=O)C1=C1C=C(C)N(Cc2ccco2)C(C)=C1	none
CCOC(=O)c1ccc(Oc2nc(NC)nc(OC)n2)cc1	Pf growth 48h 13.1µM
CCN(CC)Cc1ccccc1CNC(=O)c1cccc(S(=O)(=O)Nc2ccc3c(c2)OCO3)c1	Pf growth 96h inconclusive, Pf growth 48h 9.28µM
Cc1ccc(Cl)cc1-n1ncc2c(N3CCC(C)CC3)ncnc21	none (no result: Pf growth 96h, SARS PLP yeast, Pf growth 48h)
